Legend:
Assay in all cases: PBM binding z-score (relative to random genomic background probes); higher = stronger binding; sequences stand for … in GC…GCGATTGACAGCGTAGAATGAAGG
[1] = tested on: FXR:RXRa (NR concentration 270 nM, RXRa partner concentration 90 nM)
Outline: (§1)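 Scanned fluorescence from custom Agilent 4×180K protein-binding microarrays was regression-normalized. Binding z-scores use random background probes as reference. Ligand-free nuclear receptor dimers were incubated on the arrays for 1 h and detected with antibodies against each partner (one per run).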

[2] = tested on: LXRa:RXRa (NR concentration 270 nM, RXRa partner concentration 90 nM)
Outline: as §1

[3] = tested on: LXRa homodimer (NR concentration 270 nM)
Outline: as §1

[4] = tested on: LXRb:RXRa (NR concentration 270 nM, RXRa partner concentration 90 nM)
Outline: as §1

[5] = tested on: LXRb homodimer (NR concentration 270 nM)
Outline: as §1

[6] = tested on: PPARa:RXRa (NR concentration 270 nM, RXRa partner concentration 90 nM)
Outline: as §1

[7] = tested on: PPARg:RXRa (NR concentration 180 nM, RXRa partner concentration 90 nM)
Outline: as §1

[8] = tested on: PPARg:RXRa 270nM:90nM, anti-RXR (NR concentration 270 nM, RXRa partner concentration 90 nM)
Outline: as §1

[9] = tested on: PPARg:RXRa 30nM:10nM, anti-RXR (NR concentration 30 nM, RXRa partner concentration 10 nM)
Outline: as §1

[10] = tested on: PPARg:RXRa 90nM:30nM, anti-RXR (NR concentration 90 nM, RXRa partner concentration 30 nM)
Outline: as §1

[11] = tested on: PPARg:RXRa DBDmut IVT, anti-RXR (DBD mutation: RXRa K156A/R161A, NR concentration 270 nM, RXRa partner concentration 90 nM)
Outline: as §1

[12] = tested on: PPARg:RXRa IVT, anti-PPARg (NR concentration 270 nM, RXRa partner concentration 90 nM)
Outline: as §1

[13] = tested on: PPARg DBDmut:RXRa IVT, anti-PPARg (DBD mutation: PPARg1 K132A/R137A, NR concentration 270 nM, RXRa partner concentration 90 nM)
Outline: as §1

[14] = tested on: PPARg DBDmut IVT, anti-PPARg (DBD mutation: PPARg1 K132A/R137A, NR concentration 270 nM)
Outline: as §1

[15] = tested on: PPARg homodimer (NR concentration 180 nM)
Outline: as §1

[16] = tested on: PXR:RXRa (NR concentration 270 nM, RXRa partner concentration 90 nM)
Outline: as §1

[17] = tested on: PXR homodimer (NR concentration 270 nM)
Outline: as §1

[18] = tested on: RARa:RXR (NR concentration 270 nM, RXRa partner concentration 90 nM)
Outline: as §1

[19] = tested on: RARa homodimer (NR concentration 270 nM)
Outline: as §1

[20] = tested on: RARb:RXRa (NR concentration 270 nM, RXRa partner concentration 90 nM)
Outline: as §1

Sequence	PBM binding z-score [1]	PBM binding z-score [2]	PBM binding z-score [3]	PBM binding z-score [4]	PBM binding z-score [5]	PBM binding z-score [6]	PBM binding z-score [7]	PBM binding z-score [8]	PBM binding z-score [9]	PBM binding z-score [10]	PBM binding z-score [11]	PBM binding z-score [12]	PBM binding z-score [13]	PBM binding z-score [14]	PBM binding z-score [15]	PBM binding z-score [16]	PBM binding z-score [17]	PBM binding z-score [18]	PBM binding z-score [19]	PBM binding z-score [20]
CGTCCAAGGCCAAAGGTCAGTGAAGAGATGACGG	4.06	3.48	0.794	3.05	-0.142	5.2	7.29	6.97	5.65	7.26	0.453	3.33	-0.0649	-1.23	3.96	4.26	0.612	5.8	1.79	4.58
CAAACTAAGTCACCGGAAGGTCAAAGTCCGCATG	3.59	3.86	3.92	3.75	1.12	4.07	2.05	2.78	0.812	2.18	2.44	2.88	0.787	1.14	2.8	3.98	1.63	4.43	1.48	3.46
GCTATTAGTTGTAAGGGCAACCGAATGATTCTCG	0.301	0.305	0.235	0.38	-0.00961	0.472	0.397	0.63	0.129	0.634	0.378	0.518	0.0721	0.01	0.811	0.273	0.159	0.496	0.359	1.41
GCTGATAGGTCAGGTTGGTCAGCTAACGGGTACG	2.43	2.19	-0.0156	1.67	0.114	2.71	0.952	1.4	-0.0509	0.754	1.74	1.49	-0.568	-0.567	1.32	1.25	-0.432	2.23	-0.0849	3.8
TCATATAGTTAAAAGGTGAAAGTCGGTGTGGTAA	1.74	1.98	0.272	1.98	0.21	3.42	3.17	5.23	5.04	5.39	3.12	2.36	1.13	0.7	2.01	1.38	0.951	2.72	2.03	2.02
ATCTCTAGGTAAGACTCAGTTCAGTGGAGAACGC	0.367	0.505	0.914	0.328	0.692	0.228	0.00731	0.28	0.129	0.315	1.76	1.05	0.655	0.595	1.2	1.32	1.24	0.355	0.601	0.727
ACTTACGGATCAACGAGGTTATAGCACGCGTATA	0.716	0.914	0.686	1.25	0.594	1.47	0.98	0.564	0.453	0.486	0.402	0.468	0.823	0.952	0.607	1.41	0.695	1.5	1.25	0.645
CCAGACAGGTGAGAAGGTAAGTCAGCCTCGATTA	0.146	0.152	-0.318	0.215	-0.265	0.66	0.255	0.254	-0.405	-0.0734	0.908	0.37	-1.11	-0.901	0.826	0.0674	0.339	0.396	0.66	0.566
GGAACGAGGGCAAGTTGATTGCAGAGTTTGATGG	1.16	0.697	-0.325	0.396	-0.755	1.84	0.925	1.03	-0.0716	0.569	3.51	2.76	0.164	-0.675	0.268	0.704	0.465	0.608	-0.397	2.69
AATACAGGGTCATCGTCGGCCAGAGTACGCACAG	7.47	6.48	2.78	4.83	1.41	6.44	6.81	6.01	2.65	4.97	2.45	4.09	1.99	1.48	3	4.39	0.762	5.31	1.13	4.46
CATCGGAGGACAGAAGGTCAGAGCTGTCCGCTTT	1.15	1.44	0.265	0.77	-0.44	1.8	0.369	1.27	-0.542	0.627	-0.292	0.418	-0.481	-1.29	0.568	1.12	-0.438	1.86	-0.23	2.86
AATACAGGGTCACTACGCCAGAGTAGGTACGAAT	6.43	4.99	1.13	4.16	1.17	5.41	6.19	5.01	2.58	3.89	2.98	4.51	2.04	1.71	2.16	3.28	0.564	4.53	1.63	4.17
TGTTGTAGATCAAGCAGGTTAAGAAAGCCTGAGT	-0.212	-0.245	-0.47	-0.0172	-0.215	0.282	-0.51	-0.0645	-0.0716	-0.0785	-0.275	0.329	0.0224	-0.646	-0.211	0.13	0.0391	0.16	0.163	-0.116
CCTACTTGGTCAGGAGGTCACACACCGGATATGA	3.55	3.69	2.02	3.39	0.285	4.29	3.39	3.9	1.75	3.1	1.61	3.56	0.756	0.0151	3.23	4.26	1.05	4.89	2.31	3.75
ATCTCTAGGTATCAAGTTCAGTGAAAGAGAGGAC	0.749	0.772	0.719	0.674	1.24	0.806	0.577	1.44	0.214	1.15	0.507	1.03	1.04	1.12	0.949	1.05	2.18	0.725	1.18	1.59
TCTTGTAGATCAAGCAGGCTAAGAAAGCCTGAGT	-0.142	-0.307	-0.525	-0.376	-0.474	0.113	-0.409	0.913	2.4	1.59	1.46	0.173	-0.469	1.11	-0.6	-0.424	-0.306	-0.588	-1.2	-0.756
CCGACTGGGGCATAAGGTTCCCATAAGCCAGCCC	-0.429	-0.436	-0.915	-0.62	-1.28	0.156	0.836	1.45	-0.116	1.19	1.82	2	-1.14	-1.53	-0.0208	-0.582	-0.205	-0.563	0.262	0.252
TTACCAAGGTGAAGGTCCTTGATCCCTCTGTAGA	0.794	0.644	-0.31	1.04	-0.95	1.87	1.33	2.39	0.878	2.03	1.64	2.67	-0.58	-0.0809	-0.00432	0.544	-0.323	1.01	-0.146	1.75
TAGCCTAGGTCATTGGGCCATTATAGTACGCATC	4.57	3.93	1.08	2.84	0.197	4.22	4.13	3.99	1.45	3.32	3.37	4.19	0.472	0.314	2.65	1.86	-0.263	2.7	-0.217	3.56
CCTCGGAGGACAACAGGAGATCAGAGCTGCCAGA	-0.269	-0.36	-0.193	-0.853	-1.12	-0.626	0.424	-0.794	-0.377	-0.822	-0.232	-0.63	-1.13	-1.73	-0.0101	-0.68	-0.412	-0.621	-0.0651	0.694
TTACCAAGGTGAGCTGAGGTCGTGGATCCAACTC	1.09	0.85	-0.734	0.827	-1.47	2.1	0.337	0.913	0.0501	0.449	1.07	2.05	-0.299	-0.109	-0.369	3.77	-0.246	2.49	-0.727	1.94
AGAATGATGTTAAGATCAGGGAAACAGAATACAT	-0.488	-0.548	-0.153	-0.269	-0.588	-0.205	0.948	-0.174	0.282	-0.132	-0.786	-0.128	-0.544	0.266	-0.958	-0.441	-0.00916	-0.274	0.423	-0.436
GCTAGTTGGTCAGTAAAAGGTCAGACACCGGTCG	1.99	3.15	2.83	2.74	0.106	3.24	1.79	3.25	1.03	2.7	0.754	1.67	-0.192	0.136	3.21	3.35	0.554	4.17	0.966	3.71
TATAGCAGGCCAGAGGGTCACTCAAGAGGTACGG	1.02	1.2	-0.173	1.21	-0.338	2.59	2.56	3.15	1.56	3.12	-0.0119	1.41	0.475	-0.0534	1.11	1.73	-0.392	2.46	-0.269	2.09
CGTCCAACGTCAGAGAGGTCAGTGAATGCCGAGT	1.61	1.76	0.849	1.75	-0.287	2.31	0.391	0.537	-0.521	-0.194	0.129	0.706	-0.788	-0.969	1.24	2.74	0.717	2.53	0.224	2.92
CCTACTGGGCCATTCAGAGGTGATTGATCATATG	-0.00465	0.0536	-0.239	-0.138	-0.593	0.81	0.504	0.898	-0.276	0.119	3.85	3.8	0.186	-0.0997	0.152	0.147	-0.0295	0.451	0.129	0.622
CAGCCTAGGTCAGGGCCAATATAGGAGGAACGTT	1.73	0.833	-0.284	0.824	-1.05	2.05	1.37	1.22	0.246	0.449	1.3	1.88	-0.288	-1.23	0.413	0.404	-0.114	0.941	0.127	3.5
CCTACTGGGCCATTCATAGGTCATTGATCATATG	0.867	2.17	3.55	2	-0.0981	2.64	1.49	1.93	0.277	1.06	4.46	3.82	0.954	-0.204	1.33	1.8	0.411	2.11	0.376	1.88
